From PubChem BioAssay (EPA / NIEHS) come the findings set out here.

Results filed as inconclusive are left out. Activity calls are given as the source filed them. How the source made its calls: active means hit-call score of the fitted dose curve at least 0.9, where 1 is the maximum; inconclusive means response in the unintended direction; inactive means score below 0.9.

human Protein Tyrosine Phosphatase Non-receptor Type 6 (PTPN6), PTPN6 (gene 5777), sequence (P29350 whole entry, looked up): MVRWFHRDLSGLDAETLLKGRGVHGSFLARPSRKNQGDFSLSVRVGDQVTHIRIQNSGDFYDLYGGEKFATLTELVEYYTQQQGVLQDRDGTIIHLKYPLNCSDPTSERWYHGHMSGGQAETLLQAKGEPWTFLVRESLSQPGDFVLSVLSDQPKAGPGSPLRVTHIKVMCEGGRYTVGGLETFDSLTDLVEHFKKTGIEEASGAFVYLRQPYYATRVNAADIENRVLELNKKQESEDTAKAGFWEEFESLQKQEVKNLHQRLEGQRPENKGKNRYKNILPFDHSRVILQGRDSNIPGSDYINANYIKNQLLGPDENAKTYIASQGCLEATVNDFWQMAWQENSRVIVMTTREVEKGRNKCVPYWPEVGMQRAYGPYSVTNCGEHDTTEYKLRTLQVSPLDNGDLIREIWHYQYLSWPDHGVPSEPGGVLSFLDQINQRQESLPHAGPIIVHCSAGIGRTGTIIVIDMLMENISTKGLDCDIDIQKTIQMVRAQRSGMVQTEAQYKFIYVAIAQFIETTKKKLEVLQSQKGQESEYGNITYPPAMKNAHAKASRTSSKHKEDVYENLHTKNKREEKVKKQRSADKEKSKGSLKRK

This assay concerns the target human Protein Tyrosine Phosphatase Non-receptor Type 6 (PTPN6), PTPN6 (gene 5777) (UniProt P29350). The assay can be described thus: NVS_ENZ_hPTPN6: NovaScreen (NVS) Enzymatic Assay for human Protein Tyrosine Phosphatase Non-receptor Type 6 (PTPN6) (AID 2283210). The gist of the method:
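Recombinant human PTPN6 from SF9 cells, enzyme activity followed by fluorescence after mobility-shift separation of substrate and product at 1.33 h. Chemicals first tested at a single 25 uM in duplicate, then confirmed across concentration series; loss of signal relative to DMSO.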
With `CCOP(=S)(OCC)SCSP(=S)(OCC)OCC`, the call was inactive. Consider `Cn1sc(Cl)cc1=O`, for which the call was inactive. With `CCOP(=S)(OCC)Oc1nc(Cl)c(Cl)cc1Cl`, the result was inactive.
